IL-1B inflam inh: qHTS for Inhibitors of Inflammasome Signaling: IL-1-beta AlphaLISA Primary Screen. THP-1 LPS/ATP IL-1B secretion, AlphaLISA, 16 h; stronger effect = lower value. activity change, % at 57.5 µM. 360,000 compounds, 4.7% hits. AID 743279, 2014; in the data active = activity change below about -50%; inconclusive = mostly about -30% to -49%
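Secreted IL-1B measured by AlphaLISA bead assay after 16 h compound exposure of THP-1 cells; compounds (final up to 57.5 uM) added 1 h before LPS (250 ng/mL) and ATP (1.25 mM) stimulation; lower signal means less secretion.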
TDP1 cell CPT: qHTS for Inhibitors of human tyrosyl-DNA phosphodiesterase 1 (TDP1): qHTS in cells in presence of CPT; AID 686979, 2013; Potency, µM (highest dose often 46.2 µM), without a hit: top-dose activity change, negative = growth inhibition, actives largely listed as inhibitors; chicken DT40 Tdp1-/-;hTDP1 cells + 20 nM CPT, ATP luminescence, 48 h; 420,000 compounds, 12% hits; also: potency is read from the fitted curve at half-maximal effect; nearly all actives have a fitted effect of over 55% in size
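Chicken DT40 Tdp1-/- cells stably complemented with human TDP1 were seeded at 400 cells/well in medium containing 20 nM camptothecin, exposed to pin-transferred compounds, and grown at 37 °C for at least 48 hr. Viability was read as ATP luminescence.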
ELG1 DNA repair: qHTS screen for small molecules that inhibit ELG1-dependent DNA repair in human embryonic kidney (HEK293T) cells expressing luciferase-tagged ELG1. AID 504467, 2011. 330,000 compounds, 2.3% hits. Potency, µM (top dose mostly 46.1 µM), for inactives: top-dose activity change, negative = inhibition, most hits filed as inhibitors. HEK293T ELG1-luciferase reporter, luminescence, 16 h; DNA damage induced by 5-fluorouridine; also: potency is read from the fitted curve at half-maximal effect; nearly all actives have a fitted effect of over 55% in size
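DMSO vehicle served as the neutral condition. Each well held 2,000 cells given 5-fluorouridine plus compound; after 16 hr at 37 °C/5% CO2, ONE-Glo was added and luciferase measured 30 min later.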
DT40 TDP1 no CPT: qHTS for Inhibitors of human tyrosyl-DNA phosphodiesterase 1 (TDP1): qHTS in cells in absence of CPT. DT40 Tdp1-/- hTDP1 cells, no CPT, ATP luminescence, 48 h. Potency, µM (titrated, usually from 46.2 µM), for the others: at the top dose activity change, negative = growth inhibition, actives largely listed as inhibitors. 420,000 compounds, 15% hits. AID 686978, 2013; also: potency is read from the fitted curve at half-maximal effect; nearly all actives have a fitted effect of over 55% in size
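Camptothecin absent (DMSO only). Human TDP1-complemented DT40 knockout cells, 400 cells/well, 37 °C for minimum 48 hr; ATP measured via CellTiter-Glo, 30 min dark incubation, luminescence.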
HT1080NT lethal: qHTS for induction of synthetic lethality in tumor cells producing 2HG: qHTS for the HT-1080-NT fibrosarcoma cell line | Potency, µM (titrated, usually from 46.1 µM), for the others: top-dose activity, negative = less viability, usual class: cytotoxic | AID 686970, 2013 | 360,000 compounds, 1.6% hits | HT-1080-NT fibrosarcoma viability, CellTiter-Glo ATP luminescence, 48 h;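 also: NT is the 2HG producing partner of a matched IDH1 knockdown line; potency is read from the fitted curve at half-maximal effect; 0% = DMSO-treated cells and -100% = media-only wells without cells; nearly all actives have a fitted effect of over 55% in size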
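Fibrosarcoma NT cells, 750 per well in 5% FBS RPMI, were exposed to compound for 48 hours. Viability: CellTiter-Glo luminescence.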
HT1080 IDH1KD tx: qHTS for induction of synthetic lethality in tumor cells producing 2HG: qHTS for the HT-1080-IDH1KD cell line; HT-1080 IDH1 knockdown viability, ATP luminescence, 48 h; AID 686971, 2013; 360,000 compounds, 2% hits; Potency, µM (series often up to 46.1 µM), without a hit: top-dose activity, negative = toxicity, usual class: cytotoxic;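 also: potency is read from the fitted curve at half-maximal effect; 0% = DMSO wells and -100% = cell-free medium wells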
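Assay cells: HT-1080 with IDH1 knockdown, 750 per well, RPMI/5% FBS. Exposure: 48 h at 37 °C following 2 h pre-incubation. Read: CellTiter-Glo luminescence; fitted concentration-response, curve class assigned.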
* = called active by the depositor; ? = inconclusive; nt = no result shown. Most compounds without a hit are left out; they make up all but 19% or so of the library. Unless noted, calls follow the shape of the dose curve; as a rule, active = well fitted curve in the direction sought with a large enough effect; inconclusive = small, poorly fitted or top-dose-only effect, or another doubt; inactive = no such curve, though single readings can be large; an effect the other way counts as inactive or inconclusive. Unless noted, % is scaled to controls: 0 for no effect and ±100 for the full control effect.

SMILES	IL-1B inflam inh	TDP1 cell CPT	ELG1 DNA repair	DT40 TDP1 no CPT	HT1080NT lethal	HT1080 IDH1KD tx
COc1ccc(NC(=O)c2cc(-c3cc(F)ccc3OCC3CCCO3)n[nH]2)c(C)c1 (stereo unspecified)	-66*	?	nt	?	-3%	3%
COc1cc(Cn2c3ccc(NC(=O)CCc4cccnc4)cc3c(=O)n2C)ccc1F	0	9.2µM*	nt	?	0%	-9%
Cc1cc(OCC(O)CN(C)C(=O)C(C)Oc2ccccc2)ccc1Cl (stereo unspecified)	9	?	-13%	?	0%	-2%
O=c1c2cn[nH]c2nc(SCc2cc(=O)n3cc(Br)ccc3n2)n1-c1ccc(Br)cc1	-51*	?	?	?	-23%	?
CC1=NOC(=O)/C1=C/c1ccc(-c2ccc(Cl)cc2)o1	nt	nt	-13%	nt	nt	nt
CCCNC(=O)C1=CC(c2ccc3c(c2)OCO3)=NS(=O)(=O)N1C	nt	0%	nt	-22%	nt	nt
CCCCN(C)Cc1c(O)ccc2c(-c3ccccc3)cc(=O)oc12	?	?	3%	15µM*	-14%	-21%
CCc1cccc2cc3c(N)c(C(=O)Nc4ccc(S(=O)(=O)N5CCCC5)cc4)sc3nc12	-15	?	?	8.2µM*	-17%	-27%
C=CCN1C(=O)c2ccc(C(=O)NCCc3ccc(OC)c(OC)c3)cc2C1=O	-3	6%	0%	-1%	0%	-1%
Cc1[nH]c(C)c(S(=O)(=O)Nc2ccc(OC(F)(F)F)cc2)c1C(=O)N1CCCCC1	?	21µM*	-1%	16µM*	-16%	-18%
NC(=O)c1ccccc1NC(=O)/C=C/c1c(Cl)cccc1Cl	-22	?	?	18µM*	-28%	?
Cc1c(NC(=S)N/N=C/c2ccc(Br)cc2)c(=O)n(-c2ccccc2)n1C	-21	?	-2%	-25%	-13%	-9%
Cc1ccc(CCNC(=O)c2ccc(CNS(=O)(=O)c3ccc(F)cc3)cc2)cc1	nt	13µM*	nt	6.5µM*	nt	nt
Cc1ccc(NC(=O)c2c(C)oc3ncn(C)c(=O)c23)cc1F	nt	?	nt	18µM*	nt	nt
CN(Cc1ccno1)Cc1cn(Cc2ccccc2)nc1-c1ccc2c(c1)OCO2	-11	?	?	?	-2%	-3%
Cc1ccc2[nH]cc(C(c3ccccc3)c3cccs3)c2c1 (stereo unspecified)	nt	?	nt	18µM*	nt	nt
COc1ccc(CCNC(=O)C(C(=O)c2ccccc2)n2cc(Cl)ccc2=O)cc1OC (stereo unspecified)	9	-12%	10%	-21%	9%	8%
CCO[C@@H]1OC(C(=O)N2CCOCC2)=C[C@H](c2ccc(C(F)(F)F)cc2)[C@H]1CCCO	25	15µM*	-15%	?	6%	2%
Cc1nc(N2CCN(c3ccccc3F)CC2)[nH]c(=O)c1C	-15	?	0%	?	7%	11%
O=C(O)c1ccc(Cn2nnc3sc4c(c3c2=O)CCCC4)cc1	42	4%	?	0%	-5%	-1%
COc1ccc2nc(NC3=NCCC3)sc2c1	-17	-3%	?	-7%	17%	-1%
O=C(c1cn(CCOc2ccccc2F)c2ccccc12)C1CCCCC1	nt	?	nt	16µM*	nt	nt
CCOc1ccc(NC(=S)NNC(=S)Nc2cccc(C(F)(F)F)c2)cc1	-8	?	?	?	-1%	-22%
CCCCN(CC)Cc1c(O)ccc2c(-c3ccccc3)cc(=O)oc12	-27	?	?	?	-1%	-3%
Cc1ccc(N(Cc2ccccc2)C(=O)c2cc(S(=O)(=O)N3CCOCC3)ccc2C)cc1	8	21µM*	-14%	13µM*	0%	-10%
COC(=O)C(C)Sc1nnc2cc(C)c3cc(C)cc(C)c3n12 (stereo unspecified)	nt	-18%	nt	-28%	nt	nt
Cc1ccc(NC(=O)Cn2cc(S(=O)(=O)c3ccccc3)c(=O)c3cc4c(cc32)OCO4)cc1	nt	-20%	nt	?	nt	nt
COc1ccc(-c2nc3c(c4nnc(SC(C)C(=O)Nc5ccc(C)cc5)n24)COC(C)(C)C3)cc1 (stereo unspecified)	26	3%	21µM*	?	12%	5%
c1ccc2c(c1)ncn2CCCCOc1ccc2c(c1)CCC2	-29	?	?	29µM*	-3%	3%
COc1c(O)cccc1/C=N/NC(=O)Cn1ccnc1C	62	?	23µM*	23µM*	8%	-7%

Assay outcomes: PubChem, National Center for Advancing Translational Sciences (NCATS)
